This is a sample that favours compounds with a hit; in the whole collection about 1.9% have one here.
CR mimetic SO = caloric restriction mimetics inhibiting age-related superoxide in yeast; S. cerevisiae aged cells, superoxide DHE fluorescence; hits give low values; superoxide response (% of plate mean), % at 10 µM; 330,000 tested, 0.18% active; AID 2690;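 active = superoxide response under a set limit, about three screen SD below normal, cut at about 65% in these data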;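 also: yeast aged for seven days with compound at 30 °C before DHE staining; 100% = average MFI of all compound-treated wells on the plate with controls excluded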
LANA-H2B inh = blocks KSHV LANA binding to histone H2A/H2B; Q9QR71; AID 2629; 320,000 tested, 0.6% active; inhibition, % (test concentration not listed); cell-free LANA-H2A/H2B peptide, fluorescence polarization; in the data active = inhibition mostly above about 10%, no sharp cut-off; inactive = mostly below about 6.7%
MEX-5 binding = C. elegans MEX-5 TCR-2 RNA binding activity. Q9XUB2. MEX-5/FITC-TCR2 RNA binding, fluorescence polarization; hits give low values. activity score (negative = inhibition of binding), % at 10 µM. 300,000 tested, 0.38% active. AID 1832;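 active = inhibition past about -25% in most replicates, and total fluorescence under double the plate's negative control median, limit read from the data; inconclusive = replicates evenly split on the limit, or fluorescence at least double controls; inactive = too little inhibition in most replicates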;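 also: 0% = DMSO and -100% = 5 µM competing unlabeled TCR2 RNA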
Target sequence (Q9XUB2 whole entry, looked up): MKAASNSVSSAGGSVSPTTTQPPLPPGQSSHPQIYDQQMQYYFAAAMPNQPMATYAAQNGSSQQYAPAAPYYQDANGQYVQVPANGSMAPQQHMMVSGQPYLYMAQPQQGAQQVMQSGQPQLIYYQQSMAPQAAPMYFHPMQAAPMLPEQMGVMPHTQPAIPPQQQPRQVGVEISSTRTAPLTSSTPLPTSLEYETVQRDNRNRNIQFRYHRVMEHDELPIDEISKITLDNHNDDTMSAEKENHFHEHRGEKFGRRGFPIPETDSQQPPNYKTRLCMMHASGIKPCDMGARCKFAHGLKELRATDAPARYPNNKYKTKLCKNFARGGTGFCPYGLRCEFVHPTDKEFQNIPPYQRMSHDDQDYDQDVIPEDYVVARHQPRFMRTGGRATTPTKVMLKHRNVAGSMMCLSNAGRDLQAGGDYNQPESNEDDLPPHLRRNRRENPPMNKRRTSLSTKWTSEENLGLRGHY
BCLXL inh = blocks human Bcl-xL binding to Bim BH3 peptide. 320,000 tested, 0.7% active. inhibition, % at 10.9 µM. AID 2129. GST-Bcl-xL / FITC-Bim BH3 peptide fluorescence polarization. Q07817;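 active = inhibition above the mean of all tested compounds plus 3 SD, cutoff set per campaign, cut at about 30% in these data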;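 also: 0% = DMSO wells and 100% = unlabeled Bim-BH3 peptide competitor; inhibitors lower millipolarization by displacing the labeled peptide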
MCL1 BIM primary = inhibitors of human MCL1 binding to BIM-BH3 peptide. 320,000 tested, 0.68% active. Q07820. GST-MCL1 / FITC-Bim-BH3 fluorescence polarization. inhibition, % at 10.9 µM. AID 2057;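 active = inhibition above the mean inhibition of all tested compounds plus 3 SD, set per campaign, cut at about 40% in these data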;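 also: 0% = DMSO wells and 100% = unlabeled Bim-BH3 peptide control; higher means more loss of mP so more displacement of Bim peptide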
GLD-1 RNA inh = GLD-1-TGE RNA interaction inhibition (C. elegans). Q17339. purified GLD-1 + fluorescein TGE RNA, fluorescence polarization. inhibition, % at 5.96 µM. 320,000 tested, 0.44% active;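 active = percent inhibition above a per-plate cutoff, the plate mean of test compounds plus 3 SD, cut at about 30% in these data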;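 also: 0% = DMSO wells with GLD-1 and probe and 100% = wells lacking GLD-1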
Numbers without * were called inactive; i = inactive; ? = inconclusive; . = not tested or not shown; + = active, no number.

SMILES	CR mimetic SO	LANA-H2B inh	MEX-5 binding	BCLXL inh	MCL1 BIM primary	GLD-1 RNA inh
O=C(CCNC(=O)c1ccc([N+](=O)[O-])cc1)Nc1cccc(S(=O)(=O)N2CCOCC2)c1	119	-4	.	-8	-13	4
O=C(N/N=C/c1cc(Br)cc(Br)c1O)c1ccncc1	89	2	-4	33*	45*	31*
COc1ccc(CNC(=O)c2ccc(N3CCC4(CC3)CC(c3ccc(Cl)cc3)=NO4)c(NC(=O)Cc3ccc(F)cc3)c2)cc1	97	3	.	.	.	-3
Cc1ccc(S(=O)(=O)N2CCOCC2)cc1C(=O)NC(C)CCc1ccccc1 (stereo unspecified)	104	-1	.	.	.	6
COc1ccc(OCCCn2cc(/C=C3/C(=N)N4C=C(C)SC4=NC3=O)c3ccccc32)cc1	104	1	-7	1	3	5
Clc1cccc(C2Nc3cccc4cccc(c34)N2)c1Cl	101	2	-2	2	11	11
N=c1c(C(=O)NCc2ccc(F)cc2)cc2c(=O)n3ccccc3nc2n1Cc1cccnc1	102	0	?	41*	39	3
Cc1ccc(C(=O)CSc2nc3c([nH]2)c(=O)n(C)c(=O)n3C)cc1	107	6	-30*	10	18	3
CCCN1CCN(CC(=O)Nc2nnc(CC)s2)CC1	98	-6	2	1	11	3
Oc1ccc(-c2cn3ccccc3n2)cc1O	99	2	-28*	21	30	10
N/C(=N\OC(=O)c1cccc2ccccc12)c1ccccn1	131	41*	.	1	4	-3
CC[C@@H]1CCCCc2ccccc2[C@H](C(=O)C[C@H](O)CC(C)=O)OC1=O	93	-1	.	.	.	3
Cc1cc([N+](=O)[O-])nn1CCC(=O)NC1CCCCCC1	106	2	-2	-3	-5	-3
CC(C)NC(=O)c1ccc(NC(=O)CC2SC(N3CCCC3)=NC2=O)cc1 (stereo unspecified)	80	+	.	2	2	-2
c1ccc(CNc2ccc(N3CCOCC3)cc2)cc1	72	17*	.	.	.	11
CCOC(=O)C1=C(C)NC(C)=C(C(=O)OCC)C1C(=O)OCC(=O)NC1CCCCC1	93	-1	.	.	.	3
CNCCCOc1cccc(OC(C)C)c1	98	-5	-2	-1	-3	-3
Cc1ccc(C(=O)CSc2nc(N)cc(=O)[nH]2)cc1	97	7	-2	2	9	6
CC(C)(NS(=O)(=O)OCC(Cl)(Cl)Cl)c1ccccc1	97	43*	1	2	15	8
CCOc1ccc(NC(=O)CN(C)C(=O)c2cc(C)nc3ccccc23)cc1OCC	74	-5	.	0	-11	-3
O=C(N/C(=C/c1ccc([N+](=O)[O-])cc1)C(=O)N1CCOCC1)c1ccco1	118	14*	2	0	3	4
O=C(COC(=O)/C=C/c1cccc(Cl)c1)NC1CC1	86	19*	.	4	3	8
COc1ccc2cc(C[C@@H]3CC[C@@H](CO)O3)ccc2c1	96	.	.	.	.	.
CCOC(=O)C(=O)C1=CN(Cc2ccccc2)C=C(C#N)C1	110	-5	1	43*	47*	25
CC(C)(C)C(=O)N1CCCC1C(=O)O (stereo unspecified)	99	28*	3	4	-2	-4
O=S(=O)(Nc1ccc(F)cc1)N1CCOCC1	98	1	3	2	-3	9
CCC(=O)N1CCN(c2ccc(NC(=S)NC(=O)c3cc4ccccc4o3)cc2)CC1	115	94*	3	.	.	.

Source: PubChem BioAssay (several laboratories)
